In the assay the target is Nonstructural protein 3 (Zika virus) (UniProt A0A024AXB9).
Setting [1] is: PRVABC59, Concentration 50.0 uM, Number of replicates 1.0.
Where [2] appears, read: PRVABC59, Concentration 10.0 uM, Number of replicates 1.0.

Results on 27 compounds are retold here after ChEMBL document CHEMBL5606458, “ASAP - ZIKV NS2B-NS3 protease fluorescence single point” (2024).

Among all 2,700 compounds or so, about 160 (5.9%) showed an effect of 50% or more. Only a selection was taken, and strong results are over-represented in it overall.

Chain of Nonstructural protein 3 (Zika virus) (A0A024AXB9 as listed by the source): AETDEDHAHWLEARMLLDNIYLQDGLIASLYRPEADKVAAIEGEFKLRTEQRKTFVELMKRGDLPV

Take `COC(=O)c1csc2cc(C(=O)N3CCCc4cc(CCN)ccc43)[nH]c12`: the inhibition stood at 6.59% (PRVABC59, Concentration 49.5 uM, Number of replicates 2.0, Standard deviation 0.9658024514724747 %); 17.1% (PRVABC59, Concentration 99.01 uM, Number of replicates 2.0, Standard deviation 0.02626726469114151 %); 35.6% (PRVABC59, Concentration 198.0 uM, Number of replicates 2.0, Standard deviation 0.028287616021359725 %).

Take `c1ccc2c([C@H]3CCN(C[C@H]4CCOC4)C3)c[nH]c2c1`: the inhibition was found to be 4.89% (PRVABC59, Concentration 49.5 uM, Number of replicates 2.0, Standard deviation 3.5400839111105795 %); 11.3% (PRVABC59, Concentration 99.01 uM, Number of replicates 2.0, Standard deviation 2.681337995191051 %); 20.9% (PRVABC59, Concentration 198.0 uM, Number of replicates 2.0, Standard deviation 1.591884445207739 %).

Regarding `CS(=O)(=O)c1ccc(N2CCNCC2)cc1NC(=O)c1cccc2ncccc12`, the inhibition is 11.9% (PRVABC59, Concentration 49.5 uM, Number of replicates 2.0, Standard deviation 1.82855821855933 %); 19.4% (PRVABC59, Concentration 99.01 uM, Number of replicates 2.0, Standard deviation 4.882597086209548 %); 12.5% (PRVABC59, Concentration 198.0 uM, Number of replicates 2.0, Standard deviation 6.745947359627227 %).

As for `CCn1ccnc(N2CC[C@@H](CC(N)=O)C2)c1=O`, the inhibition was determined as 7.29% (PRVABC59, Concentration 49.5 uM, Number of replicates 2.0, Standard deviation 2.578637589312797 %); 15.8% (PRVABC59, Concentration 99.01 uM, Number of replicates 2.0, Standard deviation 2.4095461189610305 %); 30.8% (PRVABC59, Concentration 198.0 uM, Number of replicates 2.0, Standard deviation 1.1815224976183896 %).

As for `Cc1cnccc1NC(=O)c1cccn(C[C@@H]2CCNC2)c1=O`, the inhibition by setting is: (PRVABC59, Concentration 49.5 uM, Number of replicates 2.0, Standard deviation 1.3483593644559142 %) 2.86%; (PRVABC59, Concentration 99.01 uM, Number of replicates 2.0, Standard deviation 1.4355155911348652 %) 4.88%; (PRVABC59, Concentration 198.0 uM, Number of replicates 2.0, Standard deviation 0.7536456684870648 %) 8.2%.

For `CNC(=O)c1cc(Cl)c(F)cc1NS(=O)(=O)c1ccc(Oc2ccccc2Cl)cc1`, the inhibition is, setting by setting: (PRVABC59, Concentration 49.5 uM, Number of replicates 2.0, Standard deviation 0.22897404989083275 %) 53.5%; (PRVABC59, Concentration 99.01 uM, Number of replicates 2.0, Standard deviation 0.1399302344544729 %) 88.1%; (PRVABC59, Concentration 198.0 uM, Number of replicates 2.0, Standard deviation 0.21988651500230783 %) 90.5%.

On to `CCc1ccc(NS(=O)(=O)c2ccc(Oc3ccccc3Cl)cc2)c(C(=O)NC)c1`, for which the inhibition by setting is: (PRVABC59, Concentration 49.5 uM, Number of replicates 2.0, Standard deviation 1.2139175769082269 %) 14.3%; (PRVABC59, Concentration 99.01 uM, Number of replicates 2.0, Standard deviation 1.880844587297581 %) 19.5%; (PRVABC59, Concentration 198.0 uM, Number of replicates 2.0, Standard deviation 1.9898788215700518 %) 28.9%.

For the compound `CNC(=O)c1cc(Cl)ccc1NS(=O)(=O)c1ccc(Oc2ccccc2Cl)cc1`, the inhibition is, setting by setting: (PRVABC59, Concentration 49.5 uM, Number of replicates 2.0, Standard deviation 4.182044982903414 %) 16.8%; (PRVABC59, Concentration 99.01 uM, Number of replicates 2.0, Standard deviation 0.7456984587318506 %) 44.5%; (PRVABC59, Concentration 198.0 uM, Number of replicates 2.0, Standard deviation 0.5270959053225787 %) 31.5%.

On to `O=S(=O)(Nc1ccc(Cl)cc1)c1ccc(Oc2ccccc2Cl)cc1`, for which the inhibition is, setting by setting: (PRVABC59, Concentration 49.5 uM, Number of replicates 2.0, Standard deviation 0.5562375850821631 %) 7.5%; (PRVABC59, Concentration 99.01 uM, Number of replicates 2.0, Standard deviation 0.1909474772903637 %) 13.8%; (PRVABC59, Concentration 198.0 uM, Number of replicates 2.0, Standard deviation 0.9464347944699606 %) 26.1%.

Turning to `CNC(=O)c1cc(Cl)ccc1NS(=O)(=O)c1cccc(Oc2ccccc2)c1`, the inhibition runs as follows: (PRVABC59, Concentration 49.5 uM, Number of replicates 2.0, Standard deviation 3.0665234385287206 %) 9.77%; (PRVABC59, Concentration 99.01 uM, Number of replicates 2.0, Standard deviation 2.7531252049731103 %) 15.8%; (PRVABC59, Concentration 198.0 uM, Number of replicates 2.0, Standard deviation 3.162284112918565 %) 28.1%.

With `Cc1cc(NS(=O)(=O)c2ccc(Oc3ccccc3Cl)cc2)c(C(=O)NCC(F)(F)F)cc1F`, the inhibition (PRVABC59, Concentration 49.5 uM, Number of replicates 2.0, Standard deviation 1.109661109382951 %) amounted to 38%; the inhibition (PRVABC59, Concentration 99.01 uM, Number of replicates 2.0, Standard deviation 0.5262974754243883 %) amounted to 43.1%; the inhibition (PRVABC59, Concentration 198.0 uM, Number of replicates 2.0, Standard deviation 0.754567504357695 %) was found to be 32.6%.

Consider `CNC(=O)c1cc(C#N)ccc1NS(=O)(=O)c1ccc(Oc2ccccc2Cl)cc1`, for which the inhibition was determined as 15.1% (PRVABC59, Concentration 49.5 uM, Number of replicates 2.0, Standard deviation 1.5671297466159566 %); 25.1% (PRVABC59, Concentration 99.01 uM, Number of replicates 2.0, Standard deviation 1.4439402403900108 %); 58.3% (PRVABC59, Concentration 198.0 uM, Number of replicates 2.0, Standard deviation 0.43015410765006534 %).

Regarding `CNC(=O)c1cc(Cl)c(OC)cc1NS(=O)(=O)c1ccc(Oc2ccccc2Cl)cc1`, the inhibition was determined as 34.2% (PRVABC59, Concentration 49.5 uM, Number of replicates 2.0, Standard deviation 2.6404535290867552 %); 79.4% (PRVABC59, Concentration 99.01 uM, Number of replicates 2.0, Standard deviation 0.459760751442422 %); 89.8% (PRVABC59, Concentration 198.0 uM, Number of replicates 2.0, Standard deviation 0.11085228072983687 %).

Regarding `NC(=O)c1ccccc1NS(=O)(=O)c1ccc(Oc2ccccc2Cl)cc1`, the inhibition was -1.32% (PRVABC59, Concentration 49.5 uM, Number of replicates 2.0, Standard deviation 0.8239548725855442 %); 2% (PRVABC59, Concentration 99.01 uM, Number of replicates 2.0, Standard deviation 0.884539787208196 %); 31.5% (PRVABC59, Concentration 198.0 uM, Number of replicates 2.0, Standard deviation 0.6321029239261367 %).

For `O=Cc1ccc(N2CCC(C(=O)N3CCC(N4CCc5ccccc5C4)CC3)CC2)cc1`, the inhibition under setting [1] was 31.7%.

As for `NS(=O)(=O)c1nc(C(=O)N2CCc3c(CO)cccc32)n2ccccc12`, the inhibition was 14.9% (PRVABC59, Concentration 49.5 uM, Number of replicates 2.0, Standard deviation 0.7415262579040602 %); 16% (PRVABC59, Concentration 99.01 uM, Number of replicates 2.0, Standard deviation 0.42632784815485236 %); 22.8% (PRVABC59, Concentration 198.0 uM, Number of replicates 2.0, Standard deviation 0.11314911538628655 %).

Turning to `O=Cc1ccc(N2CCC(C(=O)NC[C@H](O)c3ccc(O)c(O)c3)CC2)cc1`, the inhibition under setting [1] is 37%.

Turning to `O=Cc1ccc(N2CCC(C(=O)Nc3cccc(Br)n3)CC2)cc1`, under setting [1], the inhibition worked out at 69.5%.

For `O=Cc1ccc(N2CCC(C(=O)NCCN3CCc4ccccc43)CC2)cc1`, the inhibition under setting [1] is 67.9%.

Regarding `CC1CCN(CCCCNC(=O)C2CCN(c3ccc(C=O)cc3)CC2)CC1`, under setting [1], the inhibition came to 38.3%.

As for `O=Cc1ccc(N2CCC(C(=O)Nc3ccc(Br)cc3O)CC2)cc1`, under setting [1], the inhibition stood at 36.5%.

`O=Cc1ccc(N2CCC(C(=O)NCc3cccc(-c4ccccc4)c3)CC2)cc1`: under setting [2], the inhibition amounted to 66.7%.

`O=Cc1ccc(N2CCC(C(=O)Nc3ncc(Br)cc3O)CC2)cc1`: the inhibition under setting [1] turned out to be 63.3%.

On to `O=Cc1ccc(N2CCC(C(=O)NCCc3ccc(O)c(O)c3)CC2)cc1`, for which the inhibition under setting [1] was determined as 48.5%.

As for `O=Cc1ccc(N2CCC(C(=O)NCCC3CCN(Cc4ccccc4)CC3)CC2)cc1`, the inhibition under setting [1] amounted to 36.7%.

`O=Cc1ccc(N2CCC(C(=O)NCCc3ccccc3[N+](=O)[O-])CC2)cc1`: the inhibition under setting [1] is 31.8%.

Turning to `CC(=O)Nc1cccc(CNC(=O)C2CCN(c3ccc(C=O)cc3)CC2)c1`, under setting [2], the inhibition was determined as 37.6%.
